# Assay results as given in the supplement of paper PMC6555819.
# How the values were obtained:
# Experiment in all cases: PBM binding z-score (relative to random genomic background probes); higher = stronger binding; sequences stand for … in GC…GCGATTGACAGCGTAGAATGAAGG
# [1] = tested on: RARb homodimer (NR concentration 270 nM)
# How it was run: (§1)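 Ligand-free nuclear receptor dimers were bound for 1 h to custom Agilent 4×180K protein-binding microarrays. Detection used antibodies against each partner (one per run). Binding z-scores rest on regression-normalized fluorescence, with random background probes as the reference.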
# [2] = tested on: RARg:RXRa (NR concentration 270 nM, RXRa partner concentration 90 nM)
# How it was run: as §1
# [3] = tested on: RARg homodimer (NR concentration 270 nM)
# How it was run: as §1
# [4] = tested on: RXRa DBDmut IVT, anti-RXR (DBD mutation: RXRa K156A/R161A, NR concentration 90 nM)
# How it was run: as §1
# [5] = tested on: RXRa homodimer (NR concentration 180 nM)
# How it was run: as §1
# [6] = tested on: THRa:RXRa (NR concentration 90 nM, RXRa partner concentration 90 nM)
# How it was run: as §1
# [7] = tested on: THRa homodimer (NR concentration 90 nM)
# How it was run: as §1
# [8] = tested on: VDR:RXRa (NR concentration 270 nM, RXRa partner concentration 90 nM)
# How it was run: as §1
# [9] = tested on: VDR homodimer (NR concentration 270 nM)
# How it was run: as §1
Sequence,PBM binding z-score [1],PBM binding z-score [2],PBM binding z-score [3],PBM binding z-score [4],PBM binding z-score [5],PBM binding z-score [6],PBM binding z-score [7],PBM binding z-score [8],PBM binding z-score [9]
TCAGACAGGTGAAGGTACCTCAGGTACGCAGTCG,0.421,0.412,0.332,1.1,1.05,0.941,0.205,0.202,0.0555
CGTCCAAGTTCAGCAGGTCAGTGAAAGCGACGTG,3.8,3.81,3.65,3.67,2.52,1.96,0.713,2.86,3.65
CGAACTAGGTCCGAACAGGACAGTGAAGGATGAT,-0.462,-0.22,0.235,0.44,-0.527,0.105,-0.912,-0.576,-0.155
TAGCCTTGGTCATGGGCCAGTATACCACGCGAAC,0.441,0.368,0.681,-1.32,0.297,-0.147,-0.424,-0.347,-0.715
CGCGAAAGGTCGTGCTCAGGTGAGTATACCAAAC,3.1,5.55,4.27,2.19,5.98,4.17,1.26,3.57,1.18
TCATATAGGTAAATGTGAAAGTCGAACGATATGA,-0.396,0.293,0.464,0.849,0.579,-0.0536,-0.354,0.491,0.207
ATCTCTAGGTAAAAGTTCAGTGTATCCCGAGGAT,2.33,1.84,2.05,1.12,1.49,1.43,0.678,1.56,2.3
TTACCAAGGTGAGCTGAGGTCGTTGCTCCAACTC,1.57,0.912,0.763,0.505,1.26,4.78,2.1,4.1,1.93
CCGTACGGGTCACGAGGTTATAGCACGACGAGCG,4.11,6.39,5.81,1.55,7.62,3.75,0.803,5.23,1.75
ATCTCTAGGTAAGGCTCAGTTCAGTGAAGAACGC,0.805,0.0838,-0.0338,0.317,-0.0677,0.831,0.732,0.553,1.36
GCGACTGGTGCATCAGCAGGTTACCATAACTTAA,0.107,-0.0711,-0.351,-0.127,-0.12,0.163,-0.356,-0.435,-0.21
ACTCGGAGGACAAAGGGCAGAGCTACGCCAGTGA,1.69,1.81,1.91,0.468,0.615,0.877,-0.631,-0.214,-0.288
TCTATTAGTTGAACGGCAACCGACGAGTCCGTTT,-0.12,0.0941,-0.2,1.53,0.254,-0.127,0.107,0.759,0.971
CCGACTGGGGCAGAAAGGTTGCCATACCATCCGG,0.631,0.253,0.175,-1.11,0.422,-0.0628,-0.642,-0.0793,-0.404
CCGAGGAGGTTATGGGGCATTCAGGCAACGGTGA,1.31,1.42,0.885,0.0755,1.95,1.25,0.438,0.925,0.25
GATACAGGGTCAAGGCCAGACTACGCGTATTGAT,3.74,5.51,5.17,2.76,5.73,3.8,1.55,4.28,2.1
